Consider 30 compounds from ChEMBL document CHEMBL3988442, “University of Dundee, Small-Polar-MMV Screening Library” (2021).

The campaign covered roughly 48,000 compounds. About 13,000 (27%) showed an effect of 50% or more. The list shows a part of the results.

The assay relates to Wolbachia pipientis. Kind of assay: Anti-Wolbachia Cell-Based Screen. Also noted: scale not given: in the data most compounds retested in dose-response had high values. To be noted: 5 µM. Format: functional.
With `COc1ccc(CNCc2ccc(N3CCCCC3)nc2)cc1OC`, the “Percent Effect” value was 5.038%.

For the compound `Cc1cc(-c2ccc(=O)n(CCNC(=O)C3CCCCC3)n2)c(C)o1`, the “Percent Effect” value was 127.3%.

Consider `Cc1c(CN2CCCC(c3[nH]ncc3S(C)(=O)=O)C2)cnn1C` (stereo not given), for which the “Percent Effect” value is 3.915%.

Regarding `Cc1cc(C)c(C(=O)NC2CCCc3nc(N(C)C)ncc32)cc1C` (stereo not given), the “Percent Effect” value is listed as -4.078%.

`O=C(c1cccnc1-n1cncn1)N1CCN(c2ccccc2)CC1`: the “Percent Effect” value is listed as -6.157%.

Consider `Cc1nc(CN2CCCN(C(=O)C3(C#N)CCCCC3)CC2)cs1`, for which the “Percent Effect” value was -0.8463%.

Regarding `CCOCC(O)CN1CCN(C(=O)c2ccccc2Cl)CC1` (stereo not given), the “Percent Effect” value is -0.07038%.

For the compound `CC(O)CN(C)C(=O)CCNC(=O)OC(C)(C)C` (stereo not given), the “Percent Effect” value came out at 96.59%.

Turning to `Cc1ccc(NC(=O)N2CCN(C(=O)CC3CCCC3)CC2)s1`, the “Percent Effect” value is on record as -2.154%.

Consider `CC(C)NC(=O)NCCCc1cccc(F)c1`, for which the “Percent Effect” value is given as -3.402%.

Turning to `O=C(O)C(F)(F)F.O=C(c1ccsc1)N1C[C@H]2CN(Cc3cccnc3)C(=O)[C@H]2C1`, the “Percent Effect” value is -7.854%.

For `CCS(=O)(=O)N1CCC(OCCCc2ccccc2)C1` (stereo not given), the “Percent Effect” value was -14.61%.

Consider `CCc1nc2ccccc2c(=O)n1CC1(O)CCN(C(=O)C(C)C)CC1`, for which the “Percent Effect” value was 101.9%.

As to `Cn1cc(S(=O)(=O)N2CCCC2Cn2ccnc2)cn1` (stereo not given), the “Percent Effect” value was -1.128%.

Take `COc1ccc(CNC(=O)NCCc2nc(C)c(C)s2)cn1`: the “Percent Effect” value is -8.722%.

`O=C(CCC(=O)N1CCC(c2noc3cc(F)ccc23)CC1)NC1CC1`: the “Percent Effect” value was determined as 145.4%.

Take `COc1ccc(CN2CCC(CO)(Cc3ccc(Cl)cc3)CC2)c(O)c1`: the “Percent Effect” value came to -0.5928%.

Turning to `CN(Cc1cccc(C(N)=O)c1)CC1CCCN1c1cccnn1` (stereo not given), the “Percent Effect” value came out at 103.6%.

Turning to `O=C(NCCCN1CCOCC1)c1cc(-c2ccco2)[nH]n1`, the “Percent Effect” value is reported as 0.6677%.

As to `CN(CC1CCN(CCO)CC1)CC(O)c1ccc(F)cc1F` (stereo not given), the “Percent Effect” value was 7.101%.

With `CC(CNC(=O)c1cc(C2CC2)on1)N1CCc2ccccc21` (stereo not given), the “Percent Effect” value came out at 110.3%.

For the compound `Cc1nc(C)n(CC2CCCN(Cc3nc(C4CC4)no3)C2)n1` (stereo not given), the “Percent Effect” value was 2.839%.

In the case of `O=C(c1ccc(Cn2cc(Br)cn2)cc1)N1CCOCC1`, the “Percent Effect” value is on record as -22.08%.

For the compound `COCCC(=O)NCCCOC1CCCc2ccccc21` (stereo not given), the “Percent Effect” value is 3.193%.

Take `COCCN1CCc2ccc(=O)n(Cc3csc(C)n3)c2CC1.O=C(O)C(F)(F)F.O=C(O)C(F)(F)F`: the “Percent Effect” value is -8.44%.

As to `COc1cccc(-c2noc(-c3ccc(NCCCN)nc3)n2)c1OC`, the “Percent Effect” value is recorded as -11.46%.

Take `O=C(NC1CC1)[C@@H]1C[C@@H]2CCN(Cc3ccoc3)C[C@@H]2O1.O=C(O)C(F)(F)F`: the “Percent Effect” value was determined as 102.1%.

Consider `O=C(NCc1cccnc1N1CCCCC1)c1ccc2c(c1)OCO2`, for which the “Percent Effect” value amounted to 108.4%.

`COCc1nc(NC(C)Cc2cc(C)n[nH]2)c2cnn(C)c2n1` (stereo not given): the “Percent Effect” value is on record as 4.118%.

In the case of `CC(=O)NCCOc1c(C)cccc1C`, the “Percent Effect” value is -5.514%.
